For 13 compounds, growth results are on record in PubChem BioAssay (NCI).

Some test systems named below: SK-MEL-2 melanoma; EKVX NSCLC; SN12C renal; UO-31 renal; TK-10 renal; ACHN renal; CCRF-CEM leukemia; MOLT-4 leukemia; SR leukemia.
Assay in all cases: NCI-60 one-dose screen, 48 h (100 = growth as untreated, 0 = no growth, -100 = all killed)
Holding throughout (conditions): 10 µM unless noted

About 83,000 compounds went through this panel and 20% of them were active in at least one assay; those are over-represented in the sample as a whole.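 How to read the values: 0–100, growth inhibition (40 = 60% inhibited); 0, no net growth; -100 to 0, cell death (-40 = 40% of starting cells died; -100 = all dead).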 A number with no mark means an inactive call. The source made the active and inactive calls. Rule for the calls: active = growth percent below 10; inactive = the rest.

In the case of `COc1cc(C2=N/C(=C\c3cc4ccccc4nc3Oc3ccccc3)C(=O)N2C(=N)N)cc(OC)c1OC`, the growth was 84.7% in the test on SK-MEL-2 melanoma; 72.1% in the test with EKVX NSCLC; 43.1% in the test on SN12C renal; 55.3% in the test on UO-31 renal; 80.6% in the test with TK-10 renal; 61.9% in the test with ACHN renal. Further, the growth in the test with CCRF-CEM leukemia was 87.3%; in the test on MOLT-4 leukemia, 85.1%; in the test on SR leukemia, 63.8%.
On to `COc1ccc(NC(=O)Nc2ccc(Nc3nc(C)cc(Nc4ccc(C)cc4)n3)cc2)cc1`, for which the growth in the test on SK-MEL-2 melanoma was -61.9% (active); in the test on EKVX NSCLC, -70.9% (active); in the test with SN12C renal, -71% (active); in the test on UO-31 renal it was -90.5% (active); with TK-10 renal it was -95.9% (active); in the test with ACHN renal, -99.6% (active). Besides, the growth is -7.9% (active) in the test with CCRF-CEM leukemia, -35.3% (active) in the test with MOLT-4 leukemia and -37.1% (active) in the test on SR leukemia.
Take `Nc1ccc(C(=O)Nc2cccc(C(=O)Nc3ccc4c(O)c(N=Nc5ccc(N=Nc6ccc(S(=O)(=O)O)cc6)cc5)c(S(=O)(=O)O)cc4c3)c2)cc1`: the growth in the test on SK-MEL-2 melanoma was 97.5%; in the test on EKVX NSCLC, 105%; with SN12C renal, 101%; in the test on UO-31 renal, 88.4%; in the test with TK-10 renal it was 97.1%; in the test with ACHN renal, 106%. Moreover, the growth with CCRF-CEM leukemia is 98.5%; in the test with MOLT-4 leukemia, 92.1%; in the test with SR leukemia, 92.2%.
For the compound `Cc1c(Cl)cccc1NC(=O)c1sc2nc3c(cc2c1N)CCCCC3`, the growth was 48.5% in the test on SK-MEL-2 melanoma; 42.2% in the test with EKVX NSCLC; 44.9% in the test with SN12C renal; 55.2% in the test on UO-31 renal; 65.6% in the test with TK-10 renal; 62.5% with ACHN renal. Also, the growth with CCRF-CEM leukemia is 9.59% (active); in the test on MOLT-4 leukemia, 14.4%; with SR leukemia, 12.8%.
Take `COc1ccccc1Nc1nnc(-c2ccc(Cl)cc2)o1`: the growth is 34.4% with SK-MEL-2 melanoma; 50.8% with EKVX NSCLC; 59.6% in the test with SN12C renal; 69.5% with UO-31 renal; 68.9% in the test on TK-10 renal; 72.2% in the test on ACHN renal. Also, the growth with CCRF-CEM leukemia is 38%; in the test on MOLT-4 leukemia, 19.5%; in the test on SR leukemia it was 19.7%.
`S=C(Nc1ccc(Cl)cc1)c1ccccn1`: the growth was 92.1% in the test with SK-MEL-2 melanoma; 87.9% in the test with EKVX NSCLC; 99.3% in the test on SN12C renal; 71.5% with UO-31 renal; 110% in the test with TK-10 renal; 99% in the test with ACHN renal. Besides, the figures for the growth in the test on CCRF-CEM leukemia, in the test on MOLT-4 leukemia and in the test on SR leukemia were 99.4%, 101% and 102%, respectively.
As for `CSc1cccc(NC(=O)Nc2nc3c(C)cccc3s2)c1`, the growth is 98.5% with SK-MEL-2 melanoma; 80.2% in the test with EKVX NSCLC; 94.3% in the test on SN12C renal; 84.4% in the test on UO-31 renal; 119% in the test on TK-10 renal; 101% in the test on ACHN renal. Moreover, the results for the growth in the test on CCRF-CEM leukemia and in the test with MOLT-4 leukemia were 106% and 99.9%, respectively.
On to `O=C(/C(=C/c1ccc([N+](=O)[O-])cc1)SCc1ccc(Cl)cc1)c1ccc(F)cc1`, for which the growth in the test on SK-MEL-2 melanoma was 81.3%; in the test on EKVX NSCLC, 59.7%; with SN12C renal it was 45.9%; in the test on UO-31 renal, 45.8%; with TK-10 renal, 94.7%; in the test on ACHN renal, 54%. Also, the growth in the test on CCRF-CEM leukemia was 4.66% (active); with MOLT-4 leukemia, 7.69% (active); with SR leukemia, 0.569% (active).
Regarding `N#CC1C(c2ccc(Cl)cc2)=Nc2c(c(-c3ccccc3)nn2-c2ccccc2)C12C(=O)Nc1ccc(Cl)cc12` (stereo unspecified), the growth in the test on SK-MEL-2 melanoma is 71.3%; in the test on EKVX NSCLC, 40.1%; with SN12C renal, 60.2%; in the test on UO-31 renal it was 22.6%; with TK-10 renal, 47.8%; in the test on ACHN renal it was 36.6%. The growth with CCRF-CEM leukemia was 19.2%; in the test with MOLT-4 leukemia, 15.3%; in the test on SR leukemia it was 36.5%.
With `C=C1C(=O)O[C@H]2[C@H]1CC/C(COC(=O)NCc1nc3ccccc3[nH]1)=C\CC[C@@]1(C)O[C@@H]21`, the growth in the test on SK-MEL-2 melanoma was 60.2%; in the test on EKVX NSCLC, 83%; in the test with SN12C renal, 81.6%; in the test with UO-31 renal it was 75.5%; in the test with TK-10 renal, 74.3%; with ACHN renal, 91.4%. Besides, the growth with CCRF-CEM leukemia is 10.9%; with MOLT-4 leukemia it was 77.3%; with SR leukemia, 54.1%.
`N#Cc1c(-c2ccc(F)cc2)nc(N/N=C/c2cccc(O)c2)nc1N1CCOCC1`: the growth is 85.9% in the test with SK-MEL-2 melanoma; 86.9% with EKVX NSCLC; 96.7% with SN12C renal; 45.3% with UO-31 renal; 63.3% in the test on TK-10 renal; 66.9% in the test on ACHN renal. The growth in the test with CCRF-CEM leukemia is 56.4%; with MOLT-4 leukemia, 40%; in the test with SR leukemia, 2.93% (active).
In the case of `CCOC(=O)c1cnn(-c2nc(-c3ccc(F)cc3)c(C#N)c(N3CCOCC3)n2)c1N`, the growth in the test with SK-MEL-2 melanoma is 90%; in the test with EKVX NSCLC, 92.9%; in the test on SN12C renal it was 93.9%; with UO-31 renal it was 74.1%; with TK-10 renal it was 64%; with ACHN renal it was 95.7%. For the same compound, the growth with CCRF-CEM leukemia is 92.8%; with MOLT-4 leukemia, 90.4%; with SR leukemia it was 81.9%.
Consider `O=C1NC(SCc2ccc(F)cc2)=N/C1=C/c1cccc(OCc2ccc(Cl)cc2)c1`, for which the growth is 99.4% in the test on SK-MEL-2 melanoma; 66.3% in the test with EKVX NSCLC; 22.1% in the test on SN12C renal; -38.2% (active) with UO-31 renal; -5.9% (active) with TK-10 renal; -53.7% (active) in the test on ACHN renal. In addition, the values for the growth in the test with CCRF-CEM leukemia, in the test with MOLT-4 leukemia and in the test on SR leukemia were 54.8%, 51.2% and 20.6%, respectively.
